Bioassay records: PubChem, The Scripps Research Institute Molecular Screening Center
bovine MsrA act = activates bovine MsrA enzyme. activation, % at 10.6 µM. 360,000 compounds, 0.3% hits. AID 602163. purified bovine MsrA, absorbance read-out; in the data active means activation above about 7.5%;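 further: 0% = vehicle and 100% = reference activator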
sPLA2-III inh = Inhibits HGIII-sPLA2 liposome hydrolysis, primary screen | QFRET BODIPY PC-A2 liposome hydrolysis, fluorescence | inhibition, % at 12.2 µM | AID 743126 | Q9NZ20 | 370,000 compounds, 0.56% hits;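 active means inhibition above mean plus 3 SD of compounds lying within the high and low control bounds, cut at about 19% in these data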;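 further: 0% = median of test compound wells and 100% = no enzyme DMSO wells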
Target sequence (Q9NZ20 whole entry, looked up): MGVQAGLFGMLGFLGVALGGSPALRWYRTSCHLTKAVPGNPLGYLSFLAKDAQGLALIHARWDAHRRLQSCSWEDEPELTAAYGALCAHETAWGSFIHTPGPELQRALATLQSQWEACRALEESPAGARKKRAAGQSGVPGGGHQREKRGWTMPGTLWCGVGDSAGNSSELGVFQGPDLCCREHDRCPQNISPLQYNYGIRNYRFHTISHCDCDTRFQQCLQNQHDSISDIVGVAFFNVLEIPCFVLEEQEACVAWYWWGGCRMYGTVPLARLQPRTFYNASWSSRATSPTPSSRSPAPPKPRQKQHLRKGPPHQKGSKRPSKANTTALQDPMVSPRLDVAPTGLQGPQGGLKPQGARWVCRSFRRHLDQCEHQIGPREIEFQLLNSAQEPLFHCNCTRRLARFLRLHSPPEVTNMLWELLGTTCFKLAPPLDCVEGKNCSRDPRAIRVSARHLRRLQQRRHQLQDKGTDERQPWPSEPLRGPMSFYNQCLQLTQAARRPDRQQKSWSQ
PG9 binder = small molecules binding HIV-1 gp120 antibody PG9; TR-FRET gp120-PG9 antibody binding; inhibition, % at 6.7 µM; 360,000 compounds, 0.43% hits; AID 624416; in the data active means inhibition above about 8.5%
rCAG binder = r(CAG) repeat RNA binding; 370,000 compounds, 1.3% hits; TO-PRO-1 dye displacement fluorescence; inhibition, % at 3 µM; AID 651821;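 active means inhibition above the plate cutoff, the mean of all test compounds on that plate plus 3 SD, cut at about 35% in these data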;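 further: 0% = DMSO alone and 100% = 100 µM mitoxantrone as full dye displacement; higher means more dye released from RNA so lower well fluorescence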
MsrA inhibitor = bovine MsrA inhibition. purified bovine MsrA, absorbance read-out. inhibition, % at 15.5 µM. 360,000 compounds, 0.75% hits; in the data active means inhibition above about 4.5%;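 further: 0% = vehicle wells with enzyme and 100% = reference inhibitor wells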
rCAG binder conf = r(CAG) RNA repeat binding, confirmation. shares compounds with rCAG binder. TO-PRO-1 dye displacement fluorescence. inhibition, % at 3 µM. 4,300 compounds, 70% hits;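 active means inhibition above a per-plate cutoff, the mean inhibition of sample wells plus 3 SD, cut at about 35% in these data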;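 further: loss of TO-PRO-1 fluorescence as compound displaces dye from 1x1 AA loop RNA; 0% = DMSO only wells and 100% = 100 µM mitoxantrone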
dCAG dye counter = disrupts DNA CAG TO-PRO-1 complex, flagging rCAG hits. d(CAG) DNA oligo TO-PRO-1 dye displacement, fluorescence. 4,300 compounds, 94% hits. inhibition, % at 3 µM. shares compounds with rCAG binder. AID 652068;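 active means inhibition above its plate's cutoff, the mean test-well inhibition plus 3 SD, cut at about 4.8% in these data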;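 further: 0% = DNA dye mix with DMSO and 100% = 100 µM mitoxantrone; hits displace the dye from DNA and so lower well fluorescence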
An asterisk follows results filed as active; nt = no result given. Most compounds without a hit are left out; they make up all but 3.2% or so of the library.

SMILES | bovine MsrA act | sPLA2-III inh | PG9 binder | rCAG binder | MsrA inhibitor | rCAG binder conf | dCAG dye counter
O=C(O)c1cccc(S(=O)(=O)N(Cc2ccccc2)c2ccc(Cl)cc2)c1 | -1 | -19 | 0 | 38* | -2 | 41* | 12*
O=C1OC(c2ccccc2)=N/C1=C\C=C\c1ccccc1[N+](=O)[O-] | -7 | -4 | -5 | 12 | 2 | nt | nt
O=C(CCc1ccccc1-c1ccccc1CCNC(=O)c1ccccc1)NCc1ccccc1 | nt | 3 | nt | 1 | nt | nt | nt
COc1ccc(N2CCCN(CC(=O)Nc3ccccc3C)CC2)cc1 | nt | 9 | nt | -2 | nt | nt | nt
Cc1ccc(S(=O)(=O)N/N=C\c2ccc(Cl)c([N+](=O)[O-])c2)cc1 | -1 | 1 | 0 | 13 | 0 | nt | nt
CCOc1ccc(C2C(C(=O)Nc3ccccc3)=C(C)N=c3s/c(=C/c4cccc(OCC(=O)O)c4)c(=O)n32)cc1 (centres undefined) | -2 | -30 | -1 | 67* | 4 | 83* | 54*
COc1cc(OC)c(NC(=O)c2ccc3c(SCC(=O)O)c4c(nc3c2)CCCC4)cc1Cl | -2 | -3 | 2 | 51* | 1 | 62* | 24*
O=C(NCc1cccc(Cl)c1)O[C@H]1CC[C@@]23CCCN2C(=O)CCC[C@H]3C1 | nt | -3 | nt | nt | nt | nt | nt
CCc1ccc([C@@H]2CC=C(C(=O)O)[C@H](c3cccc(Cl)c3)N2S(=O)(=O)c2ccc(C)cc2)cc1 | 0 | -36 | 1 | 82* | 0 | 76* | 36*
COc1cc(/C=C2/SC(=S)N(CC(=O)O)C2=O)ccc1OC(=O)c1ccco1 | -5 | -7 | -3 | 41* | 3 | 46* | 15*
COC(=O)c1c(NS(=O)(=O)c2cccs2)sc2c1CCCC2 | -6 | 5 | -2 | 14 | 0 | nt | nt
Cc1ccc(NC(=O)CN2C(=O)S/C(=C/c3ccc(O)c([N+](=O)[O-])c3)C2=O)cc1C | -3 | -9 | -4 | 94* | 2 | 80* | 46*
COC(=O)c1ccc(C)c(NC(=O)CSc2sc3c(O)cc(=O)[nH]c3c2C#N)c1 | -4 | -4 | 0 | 61* | 2 | 45* | 20*
CCOC(=O)C(=O)NCc1ccc(/C=C2/N=C(C)C(C(=O)OCC)=C2O)o1 | -10 | -7 | -10 | 8 | 2 | nt | nt
Cc1cccn2c(=O)c3cc(C#N)c(=NC(=O)c4ccccc4)n(Cc4ccco4)c3nc12 | -5 | -2 | 0 | 36* | 3 | 27 | 11*
CCOc1ccc(C2C3=C(Nc4nc(N)[nH]c(=O)c42)c2ccccc2C3=O)cc1 (centres undefined) | -4 | 2 | -8 | 66* | 0 | 53* | 35*
